DT40 TDP1 no CPT – qHTS for Inhibitors of human tyrosyl-DNA phosphodiesterase 1 (TDP1): qHTS in cells in absence of CPT | DT40 Tdp1-/- hTDP1 cells, no CPT, ATP luminescence, 48 h | Potency, µM (top dose mostly 46.2 µM), for inactives: top-dose activity change, negative = growth inhibition, hits mostly inhibitors | 420,000 compounds, 15% hits | AID 686978, 2013; further: nearly all actives have a fitted effect of over 55% in size
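Growth of hTDP1-complemented DT40 Tdp1-knockout cells is measured by ATP luminescence after at least 48 hr compound exposure at 37 °C, with DMSO substituting for the 20 nM CPT used in the parallel screen.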
12-LOX inh – blocks human arachidonate 12S-lipoxygenase; P18054; purified 12hLO, xylenol orange hydroperoxide absorbance; Potency, µM (top dose mostly 108 µM), inactives show at the highest dose activity change, negative = inhibition, actives largely listed as inhibitors; 580,000 compounds, 1.1% hits
Target sequence (P18054 whole entry, looked up): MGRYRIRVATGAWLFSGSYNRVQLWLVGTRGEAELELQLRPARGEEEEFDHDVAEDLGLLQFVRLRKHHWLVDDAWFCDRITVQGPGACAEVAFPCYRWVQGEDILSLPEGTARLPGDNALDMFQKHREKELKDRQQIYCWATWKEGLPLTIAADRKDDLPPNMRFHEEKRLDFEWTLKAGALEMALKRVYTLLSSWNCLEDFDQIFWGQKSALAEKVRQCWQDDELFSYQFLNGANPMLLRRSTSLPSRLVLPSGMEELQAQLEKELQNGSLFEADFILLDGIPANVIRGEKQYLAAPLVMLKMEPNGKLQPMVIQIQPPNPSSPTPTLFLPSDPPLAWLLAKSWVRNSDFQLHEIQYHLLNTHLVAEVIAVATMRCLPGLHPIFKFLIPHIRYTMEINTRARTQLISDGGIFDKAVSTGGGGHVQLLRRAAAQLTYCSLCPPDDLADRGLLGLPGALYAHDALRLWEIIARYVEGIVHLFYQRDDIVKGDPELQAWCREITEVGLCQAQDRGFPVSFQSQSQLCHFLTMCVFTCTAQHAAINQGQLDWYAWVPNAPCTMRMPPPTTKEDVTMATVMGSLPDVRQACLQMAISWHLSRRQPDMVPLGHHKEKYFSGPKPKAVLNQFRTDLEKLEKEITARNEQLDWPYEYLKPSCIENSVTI
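Purified human 12hLO (150 nM final) in 25 mM Hepes, 0.01% Triton X-100, pH 7.0 was preincubated 15 min at room temperature with compound. Then 40 uM arachidonic acid was added, 30 min. Hydroperoxide was read by Fe-XO absorbance ratio 573/405 nm.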
ELG1 repair inh – inhibitors of ELG1-dependent DNA repair in HEK293T cells. 330,000 compounds, 2.3% hits. AID 504467. HEK293T ELG1-luciferase reporter, luminescence, 16 h; DNA damage induced by 5-fluorouridine. Potency, µM (doses to about 46.1 µM), without a hit: top-dose activity change, negative = inhibition, hits mostly inhibitors; further: nearly all actives have a fitted effect of over 55% in size
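Step one: seed 2,000 cells per well. Step two: pin-transfer compound or DMSO alongside 5-fluorouridine. Step three: incubate 16 hr, 37 °C, 5% CO2. Step four: add ONE-Glo, wait 30 min, read luminescence.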
RORgamma inh – inhibitors of mouse ROR gamma transcriptional activity; 310,000 compounds, 5.4% hits; AID 2551; Potency, µM (top dose mostly 53.6 µM), for inactives: top-dose activity change, negative = inhibition, actives largely listed as inhibitors; Drosophila S2 Gal4-RORgamma UAS-luciferase reporter, 20 h; P51450; further: nearly all actives have a fitted effect of over 60% in size
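Compounds are pin-transferred onto Drosophila Schneider cells expressing a copper-inducible Gal4–ROR gamma transactivation domain fusion. After 1 hr, copper sulfate is added to 700 uM final; luciferase is read 20 hr later.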
VP16 counter – Gal4-VP16 reporter inhibition counter-screen; Drosophila S2 Gal4-VP16 UAS-luciferase, luminescence, 20 h; Potency, µM (doses to about 53.6 µM), for inactives: top-dose activity, negative = inhibition, actives largely listed as inhibitors; 310,000 compounds, 3.5% hits;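 further: Gal4-VP16 expression switched on by copper sulfate through the metallothionein promoter; nearly all actives have a fitted effect of over 50% in size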
DT40 TDP1 CPT – growth inhibition of DT40 Tdp1-/-;hTDP1 cells with camptothecin (screen for TDP1 inhibitors); chicken DT40 Tdp1-/-;hTDP1 cells + 20 nM CPT, ATP luminescence, 48 h; 420,000 compounds, 12% hits; Potency, µM (top dose mostly 46.2 µM), without a hit: at the top dose activity change, negative = growth inhibition, hits mostly inhibitors; further: nearly all actives have a fitted effect of over 55% in size
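Cell growth measured by CellTiter-Glo luminescence after a minimum 48 h, 37 C compound exposure with 20 nM CPT in Tdp1-knockout DT40 cells stably expressing hTDP1, seeded 400/well; qHTS titration format.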
Numbers without * were called inactive; ? = inconclusive; . = not tested or not shown; ! = not confirmed by another sample; [ ] = another dose, or the depositor's remark. The list is not random: actives were taken first. Their share in the collection is about 15%. The call rests on the fitted dose curve; in most records, active means well fitted curve in the direction sought with a large enough effect; inconclusive means small, poorly fitted or top-dose-only effect, or another doubt; inactive means no such curve, though single readings can be large; an effect the other way counts as inactive or inconclusive. On the % scale 0 is the no-effect control and ±100 the full control effect; potency means the concentration at half of the fitted maximal effect.

SMILES	DT40 TDP1 no CPT	12-LOX inh	ELG1 repair inh	RORgamma inh	VP16 counter	DT40 TDP1 CPT
CCN(CCNC(=O)C1CCN(Cc2nc(-c3ccc(Cl)cc3)oc2C)CC1)c1ccccc1	18µM*	-5%	16µM*	?	?	23µM*
COc1cc(C)nc(N2CCCC(C(=O)Nc3cccc(Cl)c3C)C2)n1 (stereo not drawn)	?	0%	11%	30%	-12%	23µM*
CCCn1c(=O)sc2cc(NC(=O)c3ccccc3OCC)ccc21	?	-6%	.	.	.	?
OCc1cc(-c2ccccc2)n[nH]1	.	9%	.	.	.	.
O=C(Nc1ccccc1-c1ccccc1)c1ccncc1	.	-25%	.	.	.	.
O=C(CSc1nc2c(oc3ccccc32)c(=O)n1-c1ccccc1)Nc1ccc(F)c(Cl)c1	13µM*	-27%	.	.	.	?
CS(=O)(=O)c1cnc2c(-c3ccsc3)cnn2c1N	0%	0%	?	?	-15%	3%
Fc1ccc(-c2nc(CN3CCCC3c3cccs3)co2)cc1 (stereo not drawn)	.	-1%	.	.	.	.
CCOC(=O)c1ccc(Oc2nc(N3CCOCC3)nc(N3CCOCC3)n2)cc1	.	16%	.	.	.	.
COc1ccc(-c2cc(C)no2)cc1S(=O)(=O)CCC(=O)Nc1cc(C)cc(C)c1	.	3%	.	.	.	.
COc1ccc(N2CCN(C(=O)Nc3cccc(C(F)(F)F)c3)CC2)cc1	18µM*	?	?	2%	3%	?
CCN(CC)CCNC(=O)c1ccc(NC(=O)c2cccc(S(=O)(=O)Nc3ccc(C)cc3)c2)cc1	?	?	-3%	-105%	16µM*	?
C[C@@H](NCCCn1ccc(NC(=O)OCc2ccccc2)nc1=O)c1cccc2ccccc12	16µM*	?	.	.	.	?
CCOCCCNC(=O)C1CCCCC1	.	7%	.	.	.	.
CN1CCCC1CCNc1ccc2c(=O)c3ccccc3oc2c1 (stereo not drawn)	18µM*	-15%	?	?	?	?
C=CCn1c(SCC(=O)Nc2cc3oc4ccccc4c3cc2OC)nnc1-c1cnccn1	?	0%	12µM*	-39%	-16%	?
CC(=O)Nc1cccc(NC(=O)c2cc(-c3cccnc3)nc3ccc(Cl)cc23)c1	?	18%	21µM*	11%	-12%	?
O=C(Cn1nnnc1-c1ccc(Br)cc1)N1CCOCC1	.	-1%	.	.	.	.
O=[N+]([O-])c1cccc(/C=N/OCc2c(F)cccc2Cl)c1	.	1%	.	.	.	.
CCn1cc(-c2nc3cc(S(=O)(=O)NC(C)C)ccc3n2C(C)C)cn1	.	-9%	.	.	.	.
CCc1ccc(CNC(=O)C(CC)n2nc(C)c3c(C)n(-c4ccccc4)nc3c2=O)cc1 (stereo not drawn)	16µM*	3%	.	.	.	23µM*
Clc1ccccc1C(c1ccccc1)(c1ccccc1)n1ccnc1	10µM*	?	-25%	6.3µM*!	?	8.1µM*
CCN(c1ccc(NC(=O)COC(=O)/C=C/c2ccco2)cc1)C(C)C	18µM*	2%	16%	.	.	26µM*
Cc1ccc(S(=O)(=O)c2cnc(SCC(=O)Nc3ccc4c(c3)OCCO4)[nH]c2=O)cc1C	.	0%	.	.	.	.
CCOc1ccc2c(c1)c(N=NC(N)=S)c(O)n2C	7%	5µM*	-8%	?	7.1µM*	-5%
